PubChem BioAssay AID435001 (Southern Research Specialized Biocontainment Screening …, 2010)
Calls of active or inactive are those of the source. No rule for the calls is given here.

These compounds were tested against Large T antigen (Simian virus 40) (UniProt P03070) (assay: large T antigen ATP hydrolysis inhibition – biochemical, ADP-Hunter, purified TAg, synthesized compounds (AID 435001)). Conditions: purified TAg ATPase, ADP-Hunter fluorescence; series mostly up to 100 µM; inhibition: at the top concentration.
Sequence of Large T antigen (Simian virus 40) (P03070 whole entry, looked up): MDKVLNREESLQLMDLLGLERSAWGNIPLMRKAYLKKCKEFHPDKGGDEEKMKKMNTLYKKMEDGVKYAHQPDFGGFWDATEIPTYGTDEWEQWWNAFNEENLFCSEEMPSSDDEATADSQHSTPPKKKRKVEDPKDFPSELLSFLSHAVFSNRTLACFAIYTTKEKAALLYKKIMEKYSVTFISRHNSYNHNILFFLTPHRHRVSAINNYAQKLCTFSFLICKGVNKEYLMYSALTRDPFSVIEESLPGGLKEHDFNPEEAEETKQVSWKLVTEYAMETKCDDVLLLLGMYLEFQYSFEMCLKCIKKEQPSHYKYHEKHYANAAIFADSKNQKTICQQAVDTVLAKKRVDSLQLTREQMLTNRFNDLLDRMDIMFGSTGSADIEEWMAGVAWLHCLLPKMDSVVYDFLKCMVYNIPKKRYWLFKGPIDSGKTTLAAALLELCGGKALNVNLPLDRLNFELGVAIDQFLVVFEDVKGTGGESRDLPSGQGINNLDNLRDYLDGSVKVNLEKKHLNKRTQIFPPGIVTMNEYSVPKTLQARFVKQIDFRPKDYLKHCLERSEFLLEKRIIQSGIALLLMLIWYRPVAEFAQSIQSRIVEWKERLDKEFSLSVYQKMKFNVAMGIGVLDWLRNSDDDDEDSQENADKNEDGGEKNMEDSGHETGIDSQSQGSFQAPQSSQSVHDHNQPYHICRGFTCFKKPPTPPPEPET

inhibition, inactive:
COc1ccc(C(C)(C)c2ccc(OC)cc2)cc1 -5.01%
COc1ccc(C(C)(O)c2ccc(OC)cc2)cc1 -10.5%
C=C(c1ccc(OC)cc1)c1ccc(OC)cc1 -6.97%
COc1ccc(C2(c3ccc(OC)cc3)CC2)cc1 -7.64%
